# About 2,000 (36%) of roughly 5,500 compounds were called active. Inconclusive results (about 18%) are left out. This is one part of the list. Values without a mark were called inactive. No stated cut-off is given here; in the data, active means normalized growth mostly below about 0.91 (no sharp cut-off); inconclusive means no clear call, values can overlap the other calls; inactive means mostly above about 0.92.
# Experiment: chemical genetic growth profiling, strain panel (AID 1159580);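 further: tested at 20 µM; growth read once vehicle control cultures reached saturation at 30 °C; 1 = growth at the plate median or of vehicle wells; lower values mean less growth of the strain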
# Settings: growth OD
smiles,measurement,setting,value
CCC(=O)OCC(=O)C1(OC(=O)CC)C(C)CC2C3CCC4=CC(=O)C=CC4(C)C3(Cl)C(O)CC21C (configuration not stated),normalized growth,"S. cerevisiae deletion strains, locus YJR043C, strain POL32, hits give low values",1.03
same,normalized growth,"S. cerevisiae deletion strains, locus YJR066W, strain TOR1, hits give low values",0.995
same,normalized growth,"S. cerevisiae deletion strains, locus YKL009W, strain mrt4, hits give low values",1
same,normalized growth,"S. cerevisiae deletion strains, locus YKL068W, hits give low values",0.989
same,normalized growth,"S. cerevisiae deletion strains, locus YKL085W, strain MDH1 (second series), hits give low values",0.997
same,normalized growth,"S. cerevisiae deletion strains, locus YKL085W, strain MDH1, hits give low values",0.997
same,normalized growth,"S. cerevisiae deletion strains, locus YKL160W, strain elf1, hits give low values",0.964
same,normalized growth,"S. cerevisiae deletion strains, locus YKR001C, strain vps1, hits give low values",0.992
same,normalized growth,"S. cerevisiae deletion strains, locus YKR026C, strain gcn3, hits give low values",0.983
same,normalized growth,"S. cerevisiae deletion strains, locus YKR091W, strain srl3, hits give low values",0.983
same,normalized growth,"S. cerevisiae deletion strains, locus YLL001W, strain dnm1, hits give low values",0.927
same,normalized growth,"S. cerevisiae deletion strains, locus YLL026W, hits give low values",0.989
same,normalized growth,"S. cerevisiae deletion strains, locus YLL041C, strain sdh2, hits give low values",0.977
same,normalized growth,"S. cerevisiae deletion strains, locus YLR027C, strain aat2, hits give low values",0.962
same,normalized growth,"S. cerevisiae deletion strains, locus YLR039C, strain RIC1, hits give low values",1.02
same,normalized growth,"S. cerevisiae deletion strains, locus YLR058C, strain SHM2, hits give low values",1.02
same,normalized growth,"S. cerevisiae deletion strains, locus YLR102C, strain apc9, hits give low values",0.994
same,normalized growth,"S. cerevisiae deletion strains, locus YLR113W, strain HOG1, hits give low values",1.07
same,normalized growth,"S. cerevisiae deletion strains, locus YLR221C, strain rsa3, hits give low values",1.01
same,normalized growth,"S. cerevisiae deletion strains, locus YLR258W, strain gsy2, hits give low values",0.993
same,normalized growth,"S. cerevisiae deletion strains, locus YLR262C, strain YPT6 (second series), hits give low values",0.915
same,normalized growth,"S. cerevisiae deletion strains, locus YLR262C, strain YPT6, hits give low values",1.07
same,normalized growth,"S. cerevisiae deletion strains, locus YLR268W, strain sec22, hits give low values",0.985
same,normalized growth,"S. cerevisiae deletion strains, locus YLR320W, strain mms22, hits give low values",0.983
same,normalized growth,"S. cerevisiae deletion strains, locus YLR330W, strain CHS5, hits give low values",1.02
same,normalized growth,"S. cerevisiae deletion strains, locus YLR342W, strain FKS1 (second series), hits give low values",1.05
same,normalized growth,"S. cerevisiae deletion strains, locus YLR342W, strain FKS1, hits give low values",0.977
same,normalized growth,"S. cerevisiae deletion strains, locus YLR357W, strain rsc2, hits give low values",1.03
same,normalized growth,"S. cerevisiae deletion strains, locus YLR370C, strain arc18, hits give low values",0.963
same,normalized growth,"S. cerevisiae deletion strains, locus YLR371W, strain rom2, hits give low values",0.992
same,normalized growth,"S. cerevisiae deletion strains, locus YLR384C, strain iki3, hits give low values",0.958
same,normalized growth,"S. cerevisiae deletion strains, locus YLR418C, strain cdc73, hits give low values",0.984
same,normalized growth,"S. cerevisiae deletion strains, locus YML016C, strain PPZ1, hits give low values",1.02
same,normalized growth,"S. cerevisiae deletion strains, locus YML032C, strain rad52, hits give low values",0.994
same,normalized growth,"S. cerevisiae deletion strains, locus YML120C, strain ndi1, hits give low values",0.958
same,normalized growth,"S. cerevisiae deletion strains, locus YML124C, strain tub3, hits give low values",0.985
same,normalized growth,"S. cerevisiae deletion strains, locus YMR058W, strain fet3, hits give low values",0.986
same,normalized growth,"S. cerevisiae deletion strains, locus YMR078C, strain ctf18, hits give low values",0.992
same,normalized growth,"S. cerevisiae deletion strains, locus YMR125W, strain sto1, hits give low values",0.988
same,normalized growth,"S. cerevisiae deletion strains, locus YMR129W, hits give low values",0.976
same,normalized growth,"S. cerevisiae deletion strains, locus YMR205C, strain PFK2, hits give low values",0.965
same,normalized growth,"S. cerevisiae deletion strains, locus YMR223W, strain ubp8, hits give low values",1
same,normalized growth,"S. cerevisiae deletion strains, locus YMR231W, strain pep5, hits give low values",0.971
same,normalized growth,"S. cerevisiae deletion strains, locus YMR307W, strain GAS1, hits give low values",1.09
same,normalized growth,"S. cerevisiae deletion strains, locus YNL067W, strain RPL9B, hits give low values",0.996
same,normalized growth,"S. cerevisiae deletion strains, locus YNL071W, strain lat1, hits give low values",0.989
same,normalized growth,"S. cerevisiae deletion strains, locus YNL183C, strain NPR1, hits give low values",0.983
same,normalized growth,"S. cerevisiae deletion strains, locus YNL209W, strain ssb2, hits give low values",0.997
same,normalized growth,"S. cerevisiae deletion strains, locus YNL233W, strain BNI4, hits give low values",1
same,normalized growth,"S. cerevisiae deletion strains, locus YNL248C, strain rpa49, hits give low values",0.973
same,normalized growth,"S. cerevisiae deletion strains, locus YNL250W, strain rad50, hits give low values",1
same,normalized growth,"S. cerevisiae deletion strains, locus YNL271C, strain bni1, hits give low values",0.988
same,normalized growth,"S. cerevisiae deletion strains, locus YNL298W, strain CLA4, hits give low values",0.991
same,normalized growth,"S. cerevisiae deletion strains, locus YNL307C, strain MCK1, hits give low values",0.981
same,normalized growth,"S. cerevisiae deletion strains, locus YNL322C, strain KRE1 (second series), hits give low values",0.971
same,normalized growth,"S. cerevisiae deletion strains, locus YNR049C, strain mso1, hits give low values",0.982
same,normalized growth,"S. cerevisiae deletion strains, locus YNR052C, strain pop2, hits give low values",0.994
same,normalized growth,"S. cerevisiae deletion strains, locus YOL012C, strain htz1",1.1
same,normalized growth,"S. cerevisiae deletion strains, locus YOL147C, strain pex11, hits give low values",0.986
same,normalized growth,"S. cerevisiae deletion strains, locus YOR001W, strain rrp6, hits give low values",0.952
same,normalized growth,"S. cerevisiae deletion strains, locus YOR061W, strain CKA2, hits give low values",1.02
same,normalized growth,"S. cerevisiae deletion strains, locus YOR069W, strain VPS5, hits give low values",1.01
same,normalized growth,"S. cerevisiae deletion strains, locus YOR070C, strain gyp1, hits give low values",0.996
same,normalized growth,"S. cerevisiae deletion strains, locus YOR080W, strain dia2, hits give low values",0.954
same,normalized growth,"S. cerevisiae deletion strains, locus YOR083W, strain WHI5, hits give low values",0.946
same,normalized growth,"S. cerevisiae deletion strains, locus YOR106W, strain vam3, hits give low values",0.931
same,normalized growth,"S. cerevisiae deletion strains, locus YOR136W, strain idh2, hits give low values",0.979
same,normalized growth,"S. cerevisiae deletion strains, locus YOR144C, strain elg1, hits give low values",0.991
same,normalized growth,"S. cerevisiae deletion strains, locus YOR184W, strain ser1, hits give low values",0.986
same,normalized growth,"S. cerevisiae deletion strains, locus YOR231W, strain MKK1, hits give low values",1.05
same,normalized growth,"S. cerevisiae deletion strains, locus YOR265W, strain rbl2, hits give low values",0.985
same,normalized growth,"S. cerevisiae deletion strains, locus YOR270C, strain vph1, hits give low values",0.757 (active)
same,normalized growth,"S. cerevisiae deletion strains, locus YOR290C, strain snf2, hits give low values",1
same,normalized growth,"S. cerevisiae deletion strains, locus YOR316C, strain cot1, hits give low values",0.991
same,normalized growth,"S. cerevisiae deletion strains, locus YPL051W, strain arl3, hits give low values",0.986
same,normalized growth,"S. cerevisiae deletion strains, locus YPL055C, strain LGE1, hits give low values",1.01
same,normalized growth,"S. cerevisiae deletion strains, locus YPL078C, strain atp4, hits give low values",0.921
same,normalized growth,"S. cerevisiae deletion strains, locus YPL106C, strain sse1, hits give low values",1.06
same,normalized growth,"S. cerevisiae deletion strains, locus YPL240C, strain hsp82, hits give low values",0.976
same,normalized growth,"S. cerevisiae deletion strains, locus YPL241C, strain CIN2, hits give low values",1.02
same,normalized growth,"S. cerevisiae deletion strains, locus YPL256C, strain CLN2, hits give low values",1.05
same,normalized growth,"S. cerevisiae deletion strains, locus YPR119W, strain clb2, hits give low values",0.988
same,normalized growth,"S. cerevisiae deletion strains, locus YPR141C, strain kar3, hits give low values",0.988
same,normalized growth,"S. cerevisiae deletion strains, locus YPR163C, strain tif3, hits give low values",0.995
same,normalized growth,"S. cerevisiae deletion strains, locus YPR167C, strain met16, hits give low values",0.993
same,normalized growth,"S. cerevisiae deletion strains, strain wtn01, hits give low values",0.977
same,normalized growth,"S. cerevisiae strains, strain wild type, hits give low values",1.02

# Source: PubChem BioAssay AID1159580 (chemical genetic matrix, 2015)
